Where a name gives a salt, the structure may show the parent alone.
Each compound was assayed on Danio rerio larvae (5 dpf) (assay: optomotor response to blue moving lines, difference vs DMSO (percentage points (treated minus DMSO)); higher = more of the behaviour than the DMSO vehicle control). Settings: 10 µM; exposure time: 3 h pre-incubation + 3 h imaging.
Experimental: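 5-dpf wild-type zebrafish larvae were imaged in 96-well plates. They were treated with 190 Tocris FDA-approved drugs at 10 µM (1 µl/ml DMSO) for 3 h before and 3 h during imaging at 28.5 °C, 48 larvae per drug. Automated image analysis gave % time moving and optomotor responses. Values are drug group mean minus DMSO vehicle mean (n=844), in percentage points, for 10 behaviours.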

SMILES	optomotor response to blue moving lines
CC(C)c1nc(N(C)S(C)(=O)=O)nc(-c2ccc(F)cc2)c1/C=C/[C@@H](O)C[C@@H](O)CC(=O)O [Rosuvastatin calcium]	10.7
N#Cc1ccc2[nH]cc(CCCCN3CCN(c4ccc5oc(C(N)=O)cc5c4)CC3)c2c1 [Vilazodone hydrochloride]	-5.66
CN1CCC[C@@H]1Cc1c[nH]c2ccc(CCS(=O)(=O)c3ccccc3)cc12 [Eletriptan hydrobromide]	5.86
COc1cc(N)c(Cl)cc1C(=O)NC1CCN(CCCOc2ccc(F)cc2)CC1OC (stereo not given) [Cisapride]	4.41
CCC(C)(C)C(=O)O[C@H]1C[C@@H](C)C=C2C=C[C@H](C)[C@H](CC[C@@H]3C[C@@H](O)CC(=O)O3)[C@H]21 [Simvastatin]	-4.79
COc1cc2nc(N3CCN(C(=O)C4COc5ccccc5O4)CC3)nc(N)c2cc1OC (stereo not given) [Doxazosin mesylate]	-6.52
CCOC(=O)N1CCC(=C2c3ccc(Cl)cc3CCc3cccnc32)CC1 [Loratidine]	6.09
O=C(O)c1cc(/N=N/c2ccc(S(=O)(=O)Nc3ccccn3)cc2)ccc1O [Sulfasalazine]	-4.22
CNC(=O)c1ccccc1Sc1ccc2c(/C=C/c3ccccn3)n[nH]c2c1 [Axitinib]	13.5
C#C[C@]1(O)CC[C@H]2[C@@H]3CCC4=CC(=O)CC[C@@H]4[C@H]3CC[C@@]21CC [Levonorgestrel]	19.5
COC(c1ccccc1)(c1ccccc1)[C@H](Oc1nc(C)cc(C)n1)C(=O)O [Ambrisentan]	-7.26
CC1(C)O[C@@H]2[C@@H](CO[C@@]3(COS(N)(=O)=O)OC(C)(C)O[C@@H]23)O1 [Topiramate]	-3.75
CC(=O)O[C@H]1C(=O)[C@@]2(C)[C@H]([C@H](OC(=O)c3ccccc3)[C@]3(O)C[C@H](OC(=O)[C@H](O)[C@@H](NC(=O)c4ccccc4)c4ccccc4)C(C)=C1C3(C)C)[C@]1(OC(C)=O)CO[C@@H]1C[C@@H]2O [Taxol]	-0.599
CCCCc1nc(Cl)c(CO)n1Cc1ccc(-c2ccccc2-c2nnn[nH]2)cc1 [Losartan potassium]	-6.92
Nc1nc(NC2CC2)c2ncn([C@H]3C=C[C@@H](CO)C3)c2n1 [Abacavir hemisulfate]	2.71
C=C1[C@H](CO)[C@@H](O)C[C@@H]1n1cnc2c(=O)[nH]c(N)nc21 [Entecavir]	11.4
CC[C@H]1OC(=O)[C@H](C)[C@@H](O[C@H]2C[C@@](C)(OC)[C@@H](O)[C@H](C)O2)[C@H](C)[C@@H](O[C@@H]2O[C@H](C)C[C@H](N(C)C)[C@H]2O)[C@](C)(O)C[C@@H](C)CN(C)[C@H](C)[C@@H](O)[C@]1(C)O [Azithromycin]	-9.61
Brc1c(NC2=NCCN2)ccc2nccnc12	7.07
CCOC(=O)c1ncn2c1CN(C)C(=O)c1cc(F)ccc1-2 [Flumazenil]	11.4
CN1CC[C@@H](NC(=O)Nc2ccc(C#N)cc2)C[C@@H]1c1nc2ccccc2[nH]1	3.76

SMILES	optomotor response to blue moving lines
CN1CCC[C@@H]1CCO[C@](C)(c1ccccc1)c1ccc(Cl)cc1 [Clemastine fumarate]	22.4
C[C@H](Cc1cc2c(c(C(N)=O)c1)N(CCCO)CC2)NCCOc1ccccc1OCC(F)(F)F [Silodosin]	15.7
Cc1ccc(-c2cc(C(F)(F)F)nn2-c2ccc(S(N)(=O)=O)cc2)cc1 [Celecoxib]	-3.07
O=C1CCc2cc(OCCCCc3nnnn3C3CCCCC3)ccc2N1 [Cilostazol]	6.53
CN1CC(=O)N2[C@H](c3ccc4c(c3)OCO4)c3[nH]c4ccccc4c3C[C@@H]2C1=O [Tadalafil]	-3.81
CCCCC1=NC2(CCCC2)C(=O)N1Cc1ccc(-c2ccccc2-c2nnn[nH]2)cc1 [Irbesartan]	-14
CN1CCN2c3ncccc3Cc3ccccc3C2C1 (stereo not given) [Mirtazapine]	-2.95
Cc1ccsc1C(=CCCN1CCC[C@@H](C(=O)O)C1)c1sccc1C [Tiagabine hydrochloride]	24.1
CCN(CC)CCNC(=O)c1c(C)[nH]c(/C=C2\C(=O)Nc3ccc(F)cc32)c1C [Sunitinib malate]	-5.69
C[C@@H](O[C@H]1OCCN(Cc2n[nH]c(=O)[nH]2)[C@H]1c1ccc(F)cc1)c1cc(C(F)(F)F)cc(C(F)(F)F)c1 [Aprepitant]	4.96
CCc1c2c(nc3ccc(OC(=O)N4CCC(N5CCCCC5)CC4)cc13)-c1cc3c(c(=O)n1C2)COC(=O)[C@]3(O)CC	1.97
CC(C)(C(=O)c1cccnc1)c1cccnc1 [Metyrapone]	-8.19
C[C@H]1O[C@H](O[C@H]2[C@H](O)[C@@H](O)[C@@H](O[C@H]3[C@H](O)[C@@H](O)C(O)O[C@@H]3CO)O[C@@H]2CO)[C@H](O)[C@@H](O)[C@@H]1N[C@H]1C=C(CO)[C@@H](O)[C@H](O)[C@H]1O (stereo not given in full) [Acarbose]	15.5
Cc1cccc(C)c1OCC(C)N (stereo not given) [Mexiletine hydrochloride]	7.61
Cc1ccc(O)c([C@H](CCN(C(C)C)C(C)C)c2ccccc2)c1 [Tolterodine L-tartrate]	7.18
CC1=Nc2ccc(Cl)cc2S(=O)(=O)N1 [Diazoxide]	0.0367
OCCN(CCO)c1nc(N2CCCCC2)c2nc(N(CCO)CCO)nc(N3CCCCC3)c2n1 [Dipyridamole]	-5.39
COc1ccccc1Oc1c(NS(=O)(=O)c2ccc(C(C)(C)C)cc2)nc(-c2ncccn2)nc1OCCO [Bosentan]	-2.84
CC(=O)S[C@@H]1CC2=CC(=O)CC[C@]2(C)[C@H]2CC[C@@]3(C)[C@@H](CC[C@@]34CCC(=O)O4)[C@H]12 [Spironolactone]	1.86
CO[C@H]1/C=C/O[C@@]2(C)Oc3c(C)c(O)c4c(O)c(c5c(nc6cc(C)ccn65)c4c3C2=O)NC(=O)/C(C)=C\C=C\[C@H](C)[C@H](O)[C@@H](C)[C@@H](O)[C@@H](C)[C@H](OC(C)=O)[C@@H]1C [Rifaximin]	9.62

Reference: the supplement of paper PMC9023506
